In the supplement of paper PMC9950053 one finds 1-h baseline activity data, which are given here for 40 molecules.

SMILES strings stand for the structures. Counter-ions that a name gives are not always drawn.

For this assay, the system named is Danio rerio larvae (5 dpf). Kind of assay: 1-h baseline activity (% time moving, periods 1-6) minus DMSO control (percentage points); higher = more locomotor activity than DMSO larvae. To be noted: 10 µM; exposure time: 3 h pre-incubation + 3 h imaging. The protocol:
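Wild-type 5 dpf zebrafish larvae (n=48 per drug, 96-well plates, 28.5 °C) were exposed to Tocris FDA-approved library compounds at 10 µM (0.1% DMSO) for 3 h before and 3 h during imaging. Images were taken every 6 s during visual (moving coloured lines) and acoustic stimuli, and larvae were tracked with the DeepLabCut-based Z-LaP Tracker. Each behavioural measure is the treated-group mean minus the DMSO vehicle control mean (n=844), in percentage points. This mapping covers compounds with 4-character plate codes.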
As for `OCCOCCN1CCN(C2=Nc3ccccc3Sc3ccccc32)CC1` [Quetiapine hemifumarate], the 1-h baseline activity was 9.62.
Turning to `CC(C)n1c(/C=C/C(O)CC(O)CC(=O)O)c(-c2ccc(F)cc2)c2ccccc21` (stereo not given) [Fluvastatin sodium], the 1-h baseline activity is -0.765.
With `C=CC(=O)N1CCC[C@@H](n2nc(-c3ccc(Oc4ccccc4)cc3)c3c(N)ncnc32)C1` [Ibrutinib] the figure was -7.48.
Turning to `O=C(O)c1cc(/N=N/c2ccc(S(=O)(=O)Nc3ccccn3)cc2)ccc1O` [Sulfasalazine], the 1-h baseline activity came out at 12.5.
For the molecule `CC(C)C(=O)Nc1ccc([N+](=O)[O-])c(C(F)(F)F)c1` [Flutamide], the 1-h baseline activity is -9.78.
As to `Nc1cc(N2CCCCC2)nc(N)[n+]1[O-]` [Minoxidil], the 1-h baseline activity stood at 1.13.
With `NC(=O)N1c2ccccc2C=Cc2ccccc21` [Carbamazepine] the figure was -4.18; with `Nc1ccn([C@@H]2O[C@H](CO)[C@@H](O)C2(F)F)c(=O)n1` [Gemcitabine hydrochloride], -7.23; with `COc1ccc([C@@H]2Sc3ccccc3N(CCN(C)C)C(=O)[C@@H]2OC(C)=O)cc1` [Diltiazem hydrochloride], -4.8.
With `CNC(=O)c1ccccc1Sc1ccc2c(/C=C/c3ccccn3)n[nH]c2c1` [Axitinib], the 1-h baseline activity was -3.55.
For the molecule `CN1CC(=O)N2[C@H](c3ccc4c(c3)OCO4)c3[nH]c4ccccc4c3C[C@@H]2C1=O` [Tadalafil], the 1-h baseline activity was 10.9.
With `CC(=O)O[C@H]1C(=O)[C@@]2(C)[C@H]([C@H](OC(=O)c3ccccc3)[C@]3(O)C[C@H](OC(=O)[C@H](O)[C@@H](NC(=O)c4ccccc4)c4ccccc4)C(C)=C1C3(C)C)[C@]1(OC(C)=O)CO[C@@H]1C[C@@H]2O` [Taxol], the 1-h baseline activity is 1.47.
Next, `COc1cc(Nc2c(C#N)cnc3cc(OCCCN4CCN(C)CC4)c(OC)cc23)c(Cl)cc1Cl` [Bosutinib]: -17.1; `CC(CCc1ccc(O)cc1)NCCc1ccc(O)c(O)c1` (stereo not given) [Dobutamine hydrochloride]: -2.47.
With `CCOC(=O)C1=C(COCCN)NC(C)=C(C(=O)OC)C1c1ccccc1Cl` (stereo not given) [Amlodipine besylate], the 1-h baseline activity turned out to be 0.364.
With `Nc1cccc2c1CN(C1CCC(=O)NC1=O)C2=O` (stereo not given) [Lenalidomide], the 1-h baseline activity was -7.06.
Next, `COCCCOc1cc(C[C@@H](C[C@H](N)[C@@H](O)C[C@H](C(=O)NCC(C)(C)C(N)=O)C(C)C)C(C)C)ccc1OC` [Aliskiren hemifumarate]: -5.54.
Next, `CN(CCOc1ccc(NS(C)(=O)=O)cc1)CCc1ccc(NS(C)(=O)=O)cc1` [Dofetilide]: -0.169; `NS(=O)(=O)c1cc(C(=O)O)c(NCc2ccco2)cc1Cl` [Furosemide]: 5.77; `CCOC(=O)[C@H](CCc1ccccc1)N[C@H]1CCc2ccccc2N(CC(=O)O)C1=O` [Benazepril hydrochloride]: 0.149.
As for `Cc1ccc(NC(=O)c2ccc(CN3CCN(C)CC3)cc2)cc1Nc1nccc(-c2cccnc2)n1` [Imatinib mesylate], the 1-h baseline activity was -13.5.
For `CCCCCOC(=O)Nc1nc(=O)n([C@@H]2O[C@H](C)[C@@H](O)[C@H]2O)cc1F` [Capecitabine], the 1-h baseline activity was determined as 6.82.
As to `C[C@]12CCC(=O)C=C1CC[C@@H]1[C@@H]2[C@@H](O)C[C@@]2(C)[C@H]1CC[C@]2(O)C(=O)CO` [Hydrocortisone], the 1-h baseline activity was 1.95.
In the case of `N[C@@H]1[C@H]2CN(c3nc4c(cc3F)c(=O)c(C(=O)O)cn4-c3ccc(F)cc3F)C[C@@H]12` [Trovafloxacin mesylate], the 1-h baseline activity turned out to be 4.29.
As to `CCN(Cc1ccncc1)C(=O)C(CO)c1ccccc1` (stereo not given) [Tropicamide], the 1-h baseline activity was -5.81.
As to `CC(C)N(CCCCOCC(=O)NS(C)(=O)=O)c1cnc(-c2ccccc2)c(-c2ccccc2)n1` [Selexipag], the 1-h baseline activity is 1.65.
Next, `Cc1ccc(N(CC2=NCCN2)c2cccc(O)c2)cc1` [Phentolamine Mesylate]: 7.71; `COc1ccc(-c2ccc3cc(C(=O)O)ccc3c2)cc1C12CC3CC(CC(C3)C1)C2` [Adapalene]: -1.21; `CCC(C)(C)C(=O)O[C@H]1C[C@@H](C)C=C2C=C[C@H](C)[C@H](CC[C@@H]3C[C@@H](O)CC(=O)O3)[C@H]21` [Simvastatin]: 6.15.
For the molecule `CCc1ccc(CCOc2ccc(CC3SC(=O)NC3=O)cc2)nc1` (stereo not given) [Pioglitazone hydrochloride], the 1-h baseline activity is -7.48.
Consider `CCCN(CCc1cccs1)[C@H]1CCc2c(O)cccc2C1` [Rotigotine hydrochloride], for which the 1-h baseline activity was -27.
With `CCCCC1=NC2(CCCC2)C(=O)N1Cc1ccc(-c2ccccc2-c2nnn[nH]2)cc1` [Irbesartan], the 1-h baseline activity came to 1.48.
In the case of `Cc1nnc(C(C)C)n1C1C[C@H]2CC[C@@H](C1)N2CC[C@H](NC(=O)C1CCC(F)(F)CC1)c1ccccc1` (stereo in doubt) [Maraviroc], the 1-h baseline activity is -3.33.
For `Cc1cn([C@H]2C=C[C@@H](CO)O2)c(=O)[nH]c1=O` [Stavudine], the 1-h baseline activity was -7.04.
As for `O=c1[nH]c(=O)n([C@H]2C[C@H](O)[C@@H](CO)O2)cc1C(F)(F)F` [Trifluorothymidine], the 1-h baseline activity was determined as 0.518.
Next, `OC(CNCC(O)C1CCc2cc(F)ccc2O1)C1CCc2cc(F)ccc2O1` (stereo not given) [Nebivolol hydrochloride]: -2.33.
Turning to `CC(C)C(=O)OCC(=O)[C@@]12O[C@H](C3CCCCC3)O[C@@H]1C[C@H]1[C@@H]3CCC4=CC(=O)C=C[C@]4(C)[C@H]3[C@@H](O)C[C@@]12C` [Ciclesonide], the 1-h baseline activity is -10.2.
With `CC1=Nc2ccc(Cl)cc2S(=O)(=O)N1` [Diazoxide], the 1-h baseline activity worked out at 7.2.
With `C[C@H](Cc1cc2c(c(C(N)=O)c1)N(CCCO)CC2)NCCOc1ccccc1OCC(F)(F)F` [Silodosin] the figure was -3.52.
For the molecule `N#Cc1ccc(C(c2ccc(C#N)cc2)n2cncn2)cc1` [Letrozole], the 1-h baseline activity is -4.77.
